Screens from PubChem.
A selection: hits, their analogues and other compounds. The true share with any hit is near 2.2%.
aSyn rescue: inhibitors of alpha-synuclein toxicity in yeast; AID 652106; 370,000 compounds, 0.14% hits; Yeast expressing alpha-synuclein, growth rescue, BacTiter-Glo, 24 h; Potency, µM (doses to about 46.1 µM), inactives show top-dose growth rescue (activation), usual class: activators; note: % of control where 0% means no effect; nearly all actives have a fitted effect of over 65% in size
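Rescue of yeast growth: cells expressing toxic alpha-synuclein, induced in galactose at OD600 0.02, incubated with compound 24 h at 30 C. ATP luminescence quantified growth; inhibitors of toxicity appear as activators.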
FUS yeast rescue: suppressors of FUS proteinopathy in yeast | S. cerevisiae FUS-expressing, growth rescue, OD600, 24 h | Potency, µM (series often up to 76.6 µM), hits mostly activators | 390,000 compounds, 0.24% hits | AID 1347120;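 note: plate controls were DMSO vehicle for no effect and reference control for full effect; nearly all actives have a fitted effect of over 55% in size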
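Quantitative HTS measuring growth restoration of FUS-toxic yeast. Galactose-induced cells (OD 0.005) were exposed 24hr at 30C to compounds at several concentrations, then absorbance at 600 nm was recorded.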
Abeta yeast res: A-beta toxicity reversal in yeast. yeast expressing A-beta42, growth rescue, OD600, 48 h; response scale: 0% DMSO, 100% iron-clioquinol control. Potency, µM (highest dose often 46.1 µM), most hits filed as activators. 410,000 compounds, 0.063% hits; note: nearly all actives have a fitted effect of over 55% in size
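Yeast growth medium received pinned compounds, then yeast cells expressing toxic A-beta were added; plates incubated at 30 C for 48 hr. Growth read as absorbance at 600 nm, normalized to DMSO and equimolar FeCl3 plus clioquinol controls.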
Mito fusion yeast: mitochondrial division inhibition or fusion activation; S. cerevisiae fusion-defective mutant growth rescue, CellTiterGlo 48 h; Potency, µM (highest dose often 46.1 µM), without a hit: at the top dose growth rescue (activation), usual class: activators; 320,000 compounds, 0.23% hits; note: % of control where 0% means no effect; nearly all actives have a fitted effect of over 45% in size
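Compounds are tested for their ability to restore growth of mitochondrial fusion-defective yeast strains at non-permissive 37C in YPEG medium over 48 hours. Viability is quantified by luciferase luminescence.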
TDP43 rescue: rescues yeast growth from TDP-43 toxicity | TDP-43 expressing yeast growth rescue, BacTiter-Glo, 24 h | Potency, µM (top dose mostly 46.1 µM), for the others: at the highest dose growth rescue (activation), usual class: activators | 410,000 compounds, 1.8% hits; note: % of control where 0% means no effect; nearly all actives have a fitted effect of over 50% in size
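Growth rescue of TDP-43-toxic yeast measured as ATP luminescence (BacTiter-Glo). Cells grown to mid-log in raffinose, induced in galactose at OD600=0.02, exposed to compound 24 hr at 30 deg C.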
* marks the source's active call; other numbers are inactive results; i = inactive; ? = inconclusive; / = no result given; ! = not confirmed by another sample; [ ] = remark or other dose. Calls come from the whole dose curve; as a rule, active = well fitted curve in the direction sought with a large enough effect; inconclusive = small, poorly fitted or top-dose-only effect, or another doubt; inactive = no such curve, though single readings can be large; an effect the other way counts as inactive or inconclusive. Potency is the fitted concentration of half-maximal effect.

SMILES | aSyn rescue | FUS yeast rescue | Abeta yeast res | Mito fusion yeast | TDP43 rescue
Cc1ccc(-n2c(SCC(=O)Nc3ccc4c(c3)OCCO4)nnc2-c2cccnc2)cc1 | / | i | / | / | /
Cc1ccc(-c2nnn3c2nc(Cl)c2ccccc23)cc1 | -17.1% | i | i | -9.2% | 4.5%
COc1cccc(NC(=O)C(=O)NCC(c2ccc3c(c2)OCO3)N2CCOCC2)c1 (stereo not drawn) | / | i | i | / | -7.8%
COc1ccc(OC)c(-c2csc(NC(=O)Cc3ccc(F)cc3)n2)c1 | 5.4% | i | i | -12.5% | 14.1µM*
Cn1c(-c2ccccc2)cc2onc(-c3ccccc3)c2c1=O | 0.6% | i | i | 11.2% | 27.6%
O=C(Oc1ccc(C(=S)N2CCOCC2)cc1)c1cccc(Cl)c1 | 24.2% | i | i | -3.2% | 12.6µM*
CCOC(=O)c1cc(C)n(CC2CCC(C(=O)Nc3ccc(C)cc3)CC2)c1C (stereo not drawn) | / | i | i | / | 27.1%
COc1ccccc1N(O)C1CC(=O)N(c2ccc(Br)cc2)C1=O (stereo not drawn) | -9.9% | ? | i | -2.4% | 28.2µM*
COc1ccccc1NC(=O)CSc1nc2c(oc3ccccc32)c(=O)n1Cc1ccco1 | / | i | i | / | 21.1%
COc1cc(C(O)c2nc(-c3ccc(C)c(C)c3)cs2)ccc1F (stereo not drawn) | ? | i | i | / | 35.5µM*
Brc1ccc(-c2nnc(-c3ccccc3Br)o2)cc1 | -1.8% | i | i | -2.6% | -20.8%
Nc1ccccc1C(=O)/C=C/c1ccc2c(c1)OCO2 | -3.1% | i | i | -0.8% | 26.4%
CN(C)c1ccc(/C=C2\NC(=O)NC2=O)cc1 | -11.0% | / | / | / | /
Cn1c(Cc2cccs2)nnc1SCC(=O)Nc1ccc2c(c1)OCCO2 | / | i | / | / | /
O=C(NCCc1c[nH]c2ccccc12)[C@H](Cc1c[nH]c2ccccc12)NC1(C(=O)NC2CCCCC2)CCCCCCC1 | / | i | / | / | /
O=C(Nc1ccc(F)c(Cl)c1)C1CCCCC1 | -2.6% | i | i | 19.9% | 17.8µM*
Cc1cc(=O)[nH]c2nnc(SCCC(C)C)n12 | / | i | i | / | 0.0%
O=C(NNc1nc2ccc(Cl)cc2s1)c1cc(-c2cccs2)nc2ccccc12 | ? | i | ? | -7.0% | 4.47µM*
O=C(NCCCc1nc2ccccc2n1CCOc1ccccc1)C1CCCCC1 | 3.0% | / | / | / | /
COc1ccc(-c2c(C)nn3c4c(cnc23)C(=O)CC(c2ccc(C)cc2)C4)cc1 (stereo not drawn) | / | i | i | / | -4.1%
COc1ccc([C@H]2/C=C\CN(C(=O)CC(C)(C)C)[C@@H](C)C(=O)N2Cc2ccc(F)cc2)cc1 | 3.0% | i | i | / | 35.5µM*
Cc1cc(C)n(-c2nc3ccccc3c(=O)n2OCc2ccc(F)cc2)n1 | 1.8% | i | i | ? | ?
O=C(Nc1ccc2oc(-c3cccnc3)nc2c1)c1ccc(-c2cccc(OC(F)(F)F)c2)o1 | / | i | i | / | 2.4%
COc1ccc(C(O)c2nc(-c3cccc(F)c3)cs2)cc1 (stereo not drawn) | ? | i | i | / | 14.1µM*
CC(NC(=O)OCc1ccccc1)C(=O)Oc1cc2oc(=O)cc(-c3ccccc3)c2cc1Cl (stereo not drawn) | 3.3% | i | i | 8.9% | 6.31µM*
SMILES | aSyn rescue | FUS yeast rescue | Abeta yeast res | Mito fusion yeast | TDP43 rescue
NC[C@@H]1O[C@H](c2ccccc2)Cc2c1ccc(O)c2O | 4.3% | / | / | 16.4µM* | /
C=CCN1[C@H](Cc2ccccc2)COc2cc(F)ccc2S1(=O)=O | / | i | / | / | /
Cc1nc(C)c(-c2csc(Nc3ccccn3)n2)s1 | -20.6% | i | ? | -4.9% | 35.5µM*
Cc1cc(C)nc(N(C#N)Cc2ccc(Br)cc2)n1 | 0.0% | i | i | ? | 14.1µM*
Cc1ccccc1-c1cc2nc(NCc3ccncc3)n(C)c(=O)c2s1 | 7.0% | i | i | / | 0.0%
O=[N+]([O-])c1nn(-c2ccc(Cl)cc2)n(O)c1=NCc1cccnc1 | 1.1% | / | i | ? | 12.6µM*
COc1ccc(C=C(C(=O)c2ccccc2)c2ccccc2)cc1 | 1.2% | i | i | / | 0.0%
COc1ccc(/C=N/NC(=S)SC)cc1OC | -18.5% | i | ? | -5.5% | 35.5µM*
Cc1ccc(S(=O)(=O)N2CCN(c3ccnc(-c4cccs4)n3)CC2)cc1 | 1.4% | / | / | / | /
CCn1nc(-c2ccccc2C)nc2c(=O)n(C)c(=O)nc1-2 | -75.7% | / | / | / | /
Cc1cc(C)cc(-n2ccn(CC(=O)Nc3ccccc3C(F)(F)F)c(=O)c2=O)c1 | / | i | i | / | 12.5%
COc1ccc(-c2nc3ccc(NS(=O)(=O)c4ccc(Cl)cc4)cc3o2)cc1 | / | i | ? | / | 12.2%
O=C(COc1ccc2ccc(=O)oc2c1)N1CCN(c2ccccc2)CC1 | 14.5% | i | i | 7.3% | 20µM*
CC(C)(Oc1ccc(Cl)cc1)C(=O)NNC(=O)c1ccc(Br)o1 | 1.8% | i | i | 6.4% | 14.1µM*
OCCCNc1c2c(nc3cc(-c4ccc(Cl)cc4)nn13)CCC2 | -14.5% | i | i | 14.1µM* | 15.9%
Clc1ccc(OCCSc2ncccn2)c2ccccc12 | / | i | i | 4.9% | ?
CCOC(=O)C1C(=O)C=C(c2ccc(Br)cc2)CC1c1ccco1 (stereo not drawn) | 3.5% | i | i | 3.7% | 25.1µM*
COc1ccccc1-c1cc2nc(C)c(CCC(=O)NCc3cccc(Cl)c3)c(C)n2n1 | / | i | i | / | -7.7%
Cc1ccc(/C(O)=C2\C(=O)C(=O)N(CCc3c[nH]c4ccccc34)C2c2cccnc2)cc1 (stereo not drawn) | -1.8% | 35.5µM* | i | -28.2% | -16.6%
Cc1ccc2onc(CC(=O)N3CCN(c4cccc(C)c4C)CC3)c2c1 | / | ? | i | / | 25.1µM*
O=C(CSc1c[nH]c2ccccc12)N1CCCc2ccccc21 | 20.2% | i | i | 14.0% | 22.4µM*
Cc1cc2c(s1)c(C#N)c(C(=O)NCc1ccccc1F)n2C | / | / | / | -1.2% | /
COc1ccc(/C=C/c2nc3ccccc3n2Cc2ccccc2OC)cc1 | -11.8% | i | i | ? | ?
O=C(C[n+]1ccccc1Br)c1ccc2c(c1)CCCC2 | -1.1% | / | / | / | /
Cc1ccc(C)c(NC(=O)C(=O)NCCc2csc3nc(-c4ccccc4C)nn23)c1 | / | i | i | / | 20.1%
CC(C)Oc1ccc2c(=O)c(-c3ccccc3)coc2c1 | 12.2% | i | i | 25.1µM*! | ?
CC1(C)Cc2c(C#N)c(N3CCN(C(=O)c4ccccc4)CC3)nc(Cc3ccccc3)c2CO1 | -0.9% | i | i | -1.4% | 8.1%
Cc1ccc(-c2csc(Nc3ccccn3)n2)cc1 | -25.0% | i | ? | 2.3% | 3.16µM*
CCOC(=O)CCSc1nc2c(c(C(F)(F)F)c1C#N)CCC2 | 7.6% | i | i | 17.9% | 12.6µM*
